Assay results from PubChem BioAssay AID720706 (Broad Institute, 2013).
About 5,500 (1.6%) of roughly 350,000 compounds were called active.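 How the source made its calls: active means significant combined selectivity score with lowered wild-type GFP, culture density cut under 30%, mutant RFP and density less affected; inactive means any of these conditions unmet.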 The entries come from a sample that favours actives as a whole.

assay: reduced GFP signal of wild-type E. coli, primary screen, bacterial rRNA inhibitor project, GFP/RFP fluorescence, OD600, single point (AID 720706); conditions: E. coli WT GFP vs humanized-ribosome RFP mutants, 24 h; GFP signal change (wild-type ribosome): stronger effect = lower value, DMSO median 0, no signal -100; OD600 change: measured here: OD600 growth, DMSO median 0, no signal -100; RFP signal change: measured here: RFP humanized mutant strains, DMSO median 0, no signal -100, concentration not given here

SMILES	GFP signal change (wild-type ribosome)	OD600 change [%]	RFP signal change [%]
O=C(NCCc1ccccc1)c1cccc(NC(=O)c2ccccc2)c1	-23.9% (active)	-10	0.86
CC(C)Cc1nnc(NC(=O)CCc2ccccc2)s1	2.89% (inactive)	0.415	0.86
CN(/N=C/c1ccccc1)C(=S)c1ccccc1	-28.9% (active)	-13.5	-2.92
CCCC(=O)Nc1ccc2c(c1)C(=O)N(C)[C@@H]1CC[C@H](CC(=O)NCCOC)O[C@H]1CO2	3.48% (inactive)	0.14	0.31
COC(=O)c1ccc(COC(=O)CNC(=O)c2cccc(OC)c2)o1	3.46% (inactive)	11.4	-1.13
N#Cc1ccc(-c2ccc([C@H]3[C@H](CO)N4C(=O)CN(C(=O)Cc5ccccc5)C[C@@H]34)cc2)cc1	-1.02% (inactive)	-2.88	-0.285
CN(C)C(=O)c1ccc(-c2ccc(C3[C@@H]4CN(S(=O)(=O)c5cccc(Cl)c5)C[C@H]3N4)cc2)cc1 (some centres not stated)	-4.17% (inactive)	-4.3	1.15
O=C(O)c1[nH]c2ccccc2c1C(c1cccc(O)c1)c1c(C(=O)O)[nH]c2ccccc12	-25.6% (active)	-18.5	8.53
COc1ccc(C2CC(c3ccccc3)=NN2C(=O)CSc2nccc(=O)[nH]2)cc1 (configuration not stated)	5.08% (inactive)	8.39	-0.959
O=C(NCc1ccc2c(c1)OCO2)c1sccc1Br	-28% (active)	-4.74	4.92
CC(C)C#Cc1ccc([C@H]2[C@@H](CO)N3CCCCN(C(=O)Nc4ccccc4)C[C@H]23)cc1	-26% (inactive)	-29.6	1.8
COCC(=O)N1CCC2(CC1)CN(Cc1ccccc1Cl)[C@H](CO)c1c2c2ccc(OC)cc2n1C	5.11% (inactive)	-2.87	0.0355
Cc1snc(SCc2c(F)cccc2Cl)c1C#N	-4.85% (inactive)	-10.8	-3.63
O=C(NCCCN1CCN(c2ccc(F)cc2)CC1)Nc1ccc([N+](=O)[O-])cc1	-23.1% (active)	-16.1	9.67
N#CCC(=O)N/N=C/c1cn(Cc2ccc3ccccc3c2)c2ccccc12	1.46% (inactive)	-2.06	0.715
CO[C@@H]1CN(C)C(=O)c2cc(NC(=O)NC3CCCCC3)ccc2OC[C@@H](C)N(C(C)=O)C[C@H]1C	1.07% (inactive)	3.15	-0.812
C[C@H](CO)N1C[C@H](C)[C@H](CN(C)Cc2ccc(C(=O)Nc3ccccc3N)cc2)Oc2ccc(NS(C)(=O)=O)cc2C1=O	5.88% (inactive)	6.32	0.92
Cc1ccc(-n2c(C)cc(C(=O)CN3C(=O)C(=O)N(C4CCCC4)C3=O)c2C)cc1	-12.3% (inactive)	-20.5	24
O=C(Cc1ccc(Cl)cc1)NC1CCS(=O)(=O)C1 (configuration not stated)	-9.2% (inactive)	1.76	1.96
CN1C[C@@H]2[C@H](c3ccccc31)[C@@H](CO)N2C(=O)Nc1ccccc1	-1.61% (inactive)	-4.19	-0.289
CN1c2ccc(Br)cc2[C@@H]2[C@@H](CCN2C(=O)C2CCCC2)[C@H]1CO	-37% (inactive)	-68.3	0.745
CC(C)c1ccc(NC(=S)NC2CC3C=CC2C3)cc1 (configuration not stated)	-37.3% (inactive)	-66.8	0.867

SMILES	GFP signal change (wild-type ribosome)	OD600 change [%]	RFP signal change [%]
O=C(CN1CCOCC1)Nc1cccc([N+](=O)[O-])c1	31.7% (inactive)	26.8	1.38
C[C@@H]1CCCCO[C@@H](CN(C)C(=O)Nc2ccc(F)cc2)[C@H](C)CN([C@@H](C)CO)C(=O)c2cc(NS(C)(=O)=O)ccc2O1	-0.965% (inactive)	-0.127	0.106
Cc1nnc(N/N=C/c2ccccn2)[nH]c1=O	-26% (active)	6.61	2.3
C/C=C/c1cnc2c(c1)C(=O)N([C@H](C)CO)C[C@H](C)[C@@H](CN(C)CC1CCOCC1)O2	7.65% (inactive)	16.9	-1.32
Clc1ccc(C[n+]2cc(-c3ccc(Cl)cc3)n3c2CCC3)cc1	-41.8% (inactive)	-50.2	-12.3
CC1CCCCC1NC(=O)COC(=O)Cc1ccc(Br)cc1 (configuration not stated)	-12.8% (inactive)	-7.61	2.98
COc1ccc(C2=NN(C(=O)c3cccnc3)C(c3ccccc3)C2)cc1 (configuration not stated)	-23.4% (active)	3.3	3.54
CO[C@@H]1CN(C)C(=O)c2ccc(NS(C)(=O)=O)cc2OC[C@@H](C)N(C(=O)C2CCOCC2)C[C@@H]1C	2.81% (inactive)	-0.862	-0.242
Cc1cc2ccccn2c1C(=O)c1cccc(F)c1	-7.7% (inactive)	-19.4	-0.345
COC(=O)c1c(-c2ccc(C)cc2)csc1N	-1.07% (inactive)	-0.1	43.8
C[C@@H]1CN([C@H](C)CO)C(=O)c2cc(-c3cccc(F)c3)cnc2O[C@H]1CN(C)C(=O)Nc1ccccc1F	-2.5% (inactive)	-5.06	-1.42
COc1cccc(OC)c1C(=O)N1CCN(Cc2ccccc2F)CC1	11.6% (inactive)	16.8	0.962
Cc1c(C(=O)NCC(c2ccco2)N2CCCC2)oc2ccc(Cl)cc12 (configuration not stated)	-0.887% (inactive)	-24.2	6.54
CCCN(C)C[C@@H]1Oc2ncc(-c3ccccc3F)cc2C(=O)N([C@@H](C)CO)C[C@@H]1C	9.44% (inactive)	19.7	-1.32
O=C(Nc1ccc(N2CCN(C(=O)c3ccccc3)CC2)c(Cl)c1)c1ncn[nH]1	-24.4% (active)	-14.7	0.07
C[C@@H]1CN([C@H](C)CO)C(=O)c2cc(NS(=O)(=O)c3ccc(F)cc3)ccc2O[C@@H]1CN(C)S(C)(=O)=O	3.23% (inactive)	5.12	-0.699
O=C(C[C@H]1C=C[C@H](NC(=O)C2CCOCC2)[C@@H](CO)O1)NCC1CC1	-0.532% (inactive)	2.38	0.125
CO[C@@H]1CN(C)C(=O)c2ccc(NC(=O)Nc3cc(F)ccc3F)cc2OC[C@@H](C)N(C)C[C@@H]1C	-5.36% (inactive)	-19.5	0.48
CC(=O)N1C[C@@H]2C(c3ccccc3)[C@@H](C1)N2C(=O)NC(C)C (some centres not stated)	1.98% (inactive)	3.76	-1.21
CCN(CC)C(=O)c1nc[nH]c1C(=O)N(C)Cc1ccccc1	31.5% (inactive)	17.4	2.93
C[C@@H]1CN([C@H](C)CO)C(=O)c2cc(NC(=O)Cn3cnnn3)ccc2O[C@@H]1CN(C)Cc1ccc(C(F)(F)F)cc1	-1.05% (inactive)	-5.5	-0.189
CCn1c(C)c(C)c2cc(C(=O)N3CCN(c4cccc(C)c4C)CC3)ccc21	13.4% (inactive)	-10.1	8.15
